Laboratory results reported in PubChem BioAssay (Tox21).
Values joined by “and” are separate entries in the source; they are usually repeats but may differ in a detail not shown here. Identical values can stand only once. Records with an inconclusive call do not appear. A call without a number means that no potency is given here. Some structures have more than one record in an assay (separate samples or runs), and their calls can disagree. Active and inactive are the calls of the source. Unless noted, calls come from the whole dose curve; as a rule, active = well fitted curve in the direction sought with a large enough effect in the repeat runs; inconclusive = weak or mixed curves; inactive = no such curve, though single readings can be large; an effect the other way counts as inactive or inconclusive.

What was measured:
[1] = qHTS assay to test for compound auto fluorescence at 535 nm (green) in HEK293 cells (AID 720680); note: potency is the fitted concentration of half-maximal effect
[2] = qHTS assay to test for compound auto fluorescence at 460 nm (blue) in HEK293 cell free culture (AID 720681)
In short: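 Compounds were added to cell-free DMEM with 10% FBS and fluorescence read directly. The blue channel used 405 nm excitation and 460 nm emission, with triamterene as the reference fluorophore.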

[3] = qHTS assay to test for compound auto fluorescence at 535 nm (green) in HEK293 cell free culture (AID 720682); note: potency is the fitted concentration of half-maximal effect
In short: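 Each library compound, or DMSO control, is added by pintool to medium alone, comprising DMEM and 10% FBS. Emission at 535 nm following 485 nm excitation is quantified against fluorescein.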

[4] = qHTS assay to test for compound auto fluorescence at 590 nm (red) in HEK293 cell free culture (AID 720683); note: potency is the fitted concentration of half-maximal effect
In short: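 Cell-free wells of DMEM with 10% FBS received compound, and intrinsic fluorescence was read at excitation/emission 540/590 nm. Values expressed as equivalence to Rose Bengal sodium.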

[5] = qHTS assay to test for compound auto fluorescence at 590 nm (red) in HepG2 cell free culture (AID 720684); note: potency is the fitted concentration of half-maximal effect
In short: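 Auto fluorescence equivalency versus Rose Bengal sodium, red channel Ex/Em 540/590 nm; compounds in cell-free MEM/10% FBS; DMSO vehicle control.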

[6] = qHTS assay to test for compound auto fluorescence at 460 nm (blue) in HepG2 cell free culture (AID 720685)
In short: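 Cell-free plates of MEM plus 10% FBS received 23 nL compound or DMSO vehicle; blue-channel (405/460 nm) intensity scored against triamterene as reference fluorophore.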

[7] = qHTS assay to test for compound auto fluorescence at 460 nm (blue) in HepG2 cells (AID 720687)
In short: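 HepG2 cells in MEM with 10% FBS, attached overnight at 37 C, were exposed to compound or DMSO for 1 hr at 37 C, 5% CO2. Blue fluorescence was read at 405/460 nm, with triamterene as reference fluorophore.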

[8] = biological target: Glucocorticoid receptor (Homo sapiens) (UniProt P04150); test: qHTS assay to identify small molecule agonists of the glucocorticoid receptor (GR) signaling pathway (AID 720691; active = well fitted activation curve with a large enough effect in the signal ratio in the repeat runs, not every such curve was filed as active; the % refers to the signal ratio)
In short: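 Cells: GR-bla HeLa, endogenous GR with stably integrated GRE-beta-lactamase reporter. Treatment 18 h, 37 C, compounds delivered in DMSO. Detection via LiveBLAzer B/G FRET substrate, 2 h RT, fluorescence intensity.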

[9] = biological target: Glucocorticoid receptor (Homo sapiens) (UniProt P04150); test: qHTS assay to identify small molecule antagonists of the glucocorticoid receptor (GR) signaling pathway (AID 720692; active = well fitted inhibition curve with a large enough effect in the signal ratio in the repeat runs, not every such curve was filed as active; the % refers to the signal ratio; note: potency is the fitted concentration of half-maximal effect)
In short: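 Quantitative HTS in antagonist format: HeLa cells expressing endogenous GR and a stably integrated GRE-bla reporter, stimulated with 5 nM dexamethasone (final) alongside test compounds for 18 h.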

[10] = qHTS assay to identify small molecule antagonists of the glucocorticoid receptor (GR) signaling pathway - cell viability counter screen (AID 720693); note: nearly all actives have a fitted effect of over 55% in size
[11] = qHTS assay for identifying genotoxic compounds that show differential cytotoxicity against isogenic chicken DT40 cell lines with known DNA damage response pathways - wild type cell line (AID 743012); note: nearly all actives have a fitted effect of over 60% in size; note: potency is the fitted concentration of half-maximal effect
In short: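 Luminescent ATP viability signal (CellTiter-Glo, 30 min RT) recorded after wild type DT40 cells were incubated with compounds for 40 h at 37 C/5% CO2.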

[12] = qHTS assay for identifying genotoxic compounds that show differential cytotoxicity against isogenic chicken DT40 cell lines with known DNA damage response pathways - Rev3 mutant cell line (AID 743014); note: nearly all actives have a fitted effect of over 55% in size; note: potency is the fitted concentration of half-maximal effect
[13] = qHTS assay for identifying genotoxic compounds that show differential cytotoxicity against isogenic chicken DT40 cell lines with known DNA damage response pathways - Rad54/Ku70 mutant cell line (AID 743015); note: nearly all actives have a fitted effect of over 60% in size; note: potency is the fitted concentration of half-maximal effect
[14] = qHTS assay to identify small molecule antagonists of the androgen receptor (AR) signaling pathway - cell viability counter screen (AID 743033; note: nearly all actives have a fitted effect of over 45% in size; note: potency is the fitted concentration of half-maximal effect)
[15] = qHTS assay to identify small molecule antagonists of the androgen receptor (AR) signaling pathway using the MDA cell line - cell viability counter screen (AID 743041; note: nearly all actives have a fitted effect of over 45% in size; note: potency is the fitted concentration of half-maximal effect)
In short: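 Compound exposure lasted 16 h at 37C in MDA-kb2 AR-luc cells stimulated with R1881. Protease-based CellTiter-Fluor reagent was applied for the final 30 min and fluorescence measured.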

[16] = biological target: Androgen receptor (Homo sapiens) (UniProt P10275); test: qHTS assay to identify small molecule antagonists of the androgen receptor (AR) signaling pathway (AID 743035; active = well fitted inhibition curve with a large enough effect in the signal ratio in the repeat runs, not every such curve was filed as active; the % refers to the signal ratio; note: potency is the fitted concentration of half-maximal effect)
In short: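 Quantitative HTS of the Tox21 10K library used HEK293 AR-UAS-bla cells stimulated with R1881 alongside compound for 16 h at 37C, followed by beta-lactamase FRET detection (LiveBLAzer B/G, 2 h, RT).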

[17] = biological target: Androgen receptor (Homo sapiens) (UniProt P10275); test: qHTS assay to identify small molecule agonists of the androgen receptor (AR) signaling pathway (AID 743036; active = well fitted activation curve with a large enough effect in the signal ratio in the repeat runs, with a control signal flat, not every such curve was filed as active; the % refers to the signal ratio)
In short: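 Following a 4 h settling period, AR-UAS-bla HEK293 cells were dosed with compounds for 16 h at 37C. A 2 h room-temperature incubation with LiveBLAzer B/G FRET substrate preceded the fluorescence measurement.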

[18] = biological target: Androgen receptor (Homo sapiens) (UniProt P10275); test: qHTS assay to identify small molecule agonists of the androgen receptor (AR) signaling pathway using the MDA cell line (AID 743040; note: nearly all actives have a fitted effect of over 20% in size)
In short: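 Testing was done with the MDA-kb2 AR-luc line, a human breast carcinoma stably transfected with MMTV-luciferase containing AR and GR response elements. Cells were exposed 16 h at 37C before ONE-Glo luminescence detection.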

[19] = biological target: Androgen receptor (Homo sapiens) (UniProt P10275); test: qHTS assay to identify small molecule antagonists of the androgen receptor (AR) signaling pathway using the MDA cell line (AID 743042; note: nearly all actives have a fitted effect of over 55% in size)
In short: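 MDA-kb2 breast carcinoma cells carrying MMTV-luciferase (AR/GR responsive) were co-treated with compounds and the agonist R1881 for 16 h at 37C. Inhibition read as ONE-Glo luminescence; CellTiter-Fluor fluorescence measured in parallel for cytotoxicity.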
Tags give direction and shape of the fitted curve or compound fluorescence and quenching.

Androgen receptor (Homo sapiens), sequence (P10275 whole entry, looked up): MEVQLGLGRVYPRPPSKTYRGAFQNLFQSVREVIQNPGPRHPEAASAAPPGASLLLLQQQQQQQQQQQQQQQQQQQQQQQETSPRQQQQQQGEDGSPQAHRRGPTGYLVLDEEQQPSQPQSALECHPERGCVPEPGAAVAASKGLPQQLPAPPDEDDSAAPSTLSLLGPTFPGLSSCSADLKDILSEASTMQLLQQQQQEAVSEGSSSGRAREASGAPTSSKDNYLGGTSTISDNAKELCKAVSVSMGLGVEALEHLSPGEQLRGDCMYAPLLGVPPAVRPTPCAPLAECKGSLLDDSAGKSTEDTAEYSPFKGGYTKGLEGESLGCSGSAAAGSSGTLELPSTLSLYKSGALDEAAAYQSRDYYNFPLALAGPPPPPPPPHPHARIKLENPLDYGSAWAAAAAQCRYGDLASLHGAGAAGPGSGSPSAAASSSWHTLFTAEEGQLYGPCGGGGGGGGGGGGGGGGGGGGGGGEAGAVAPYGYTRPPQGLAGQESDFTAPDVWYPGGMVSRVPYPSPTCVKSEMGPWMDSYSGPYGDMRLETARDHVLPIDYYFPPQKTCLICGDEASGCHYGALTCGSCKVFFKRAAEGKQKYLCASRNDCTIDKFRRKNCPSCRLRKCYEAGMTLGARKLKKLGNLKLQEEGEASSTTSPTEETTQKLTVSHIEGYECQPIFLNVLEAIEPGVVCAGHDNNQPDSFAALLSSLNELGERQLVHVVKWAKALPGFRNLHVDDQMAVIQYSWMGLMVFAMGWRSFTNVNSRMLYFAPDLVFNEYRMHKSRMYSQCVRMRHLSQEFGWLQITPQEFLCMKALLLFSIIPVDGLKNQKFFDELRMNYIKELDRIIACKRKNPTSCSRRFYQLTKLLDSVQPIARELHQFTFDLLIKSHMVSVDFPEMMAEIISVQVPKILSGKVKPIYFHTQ
Glucocorticoid receptor (Homo sapiens), sequence (P04150 whole entry, looked up): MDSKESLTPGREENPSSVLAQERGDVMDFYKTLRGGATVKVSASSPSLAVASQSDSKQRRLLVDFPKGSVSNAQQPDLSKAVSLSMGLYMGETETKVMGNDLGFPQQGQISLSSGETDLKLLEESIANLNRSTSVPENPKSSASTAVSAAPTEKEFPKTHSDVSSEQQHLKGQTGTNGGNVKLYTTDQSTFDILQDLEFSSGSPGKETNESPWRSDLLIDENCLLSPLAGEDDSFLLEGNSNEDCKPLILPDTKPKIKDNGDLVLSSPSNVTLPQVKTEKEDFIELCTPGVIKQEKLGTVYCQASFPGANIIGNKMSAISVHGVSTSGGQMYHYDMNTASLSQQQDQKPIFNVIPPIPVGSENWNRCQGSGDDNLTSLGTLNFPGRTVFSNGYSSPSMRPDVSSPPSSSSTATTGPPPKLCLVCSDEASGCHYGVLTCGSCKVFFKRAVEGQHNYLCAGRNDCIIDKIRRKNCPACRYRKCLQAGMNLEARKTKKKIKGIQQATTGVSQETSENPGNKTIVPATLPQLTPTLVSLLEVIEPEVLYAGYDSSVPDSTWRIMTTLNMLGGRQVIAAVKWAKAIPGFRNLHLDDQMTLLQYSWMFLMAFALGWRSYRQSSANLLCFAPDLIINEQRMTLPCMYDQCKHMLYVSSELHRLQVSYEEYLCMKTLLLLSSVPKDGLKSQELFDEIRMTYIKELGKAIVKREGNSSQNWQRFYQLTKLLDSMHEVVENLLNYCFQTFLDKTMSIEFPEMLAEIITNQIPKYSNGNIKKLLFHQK

| SMILES | Potency [1] | outcome [2] | Potency [3] | Potency [4] | Potency [5] | outcome [6] | outcome [7] | Potency [8] | Potency [9] | Potency [10] | Potency [11] | Potency [12] | Potency [13] | Potency [14] | Potency [15] | Potency [16] | outcome [17] | Potency [18] | Potency [19] |
| --- | --- | --- | --- | --- | --- | --- | --- | --- | --- | --- | --- | --- | --- | --- | --- | --- | --- | --- | --- |
| c1cc(-c2ccncc2)ccn1 | inactive | inactive | inactive | inactive | inactive | inactive | inactive | inactive | inactive | inactive | inactive | inactive | inactive | inactive | inactive | – | – | – | – |
| O=C=Nc1ccc(Cc2ccc(N=C=O)cc2)cc1 | inactive | inactive | inactive | inactive | inactive | inactive | inactive | inactive | inactive | inactive | 21.3 µM (active) and inactive | 10.7 µM (active) and inactive | inactive | inactive | inactive | – | – | – | – |
| S=C(NC1CCCCC1)NC1CCCCC1 | inactive | inactive | inactive | inactive | inactive | inactive | inactive | inactive | inactive | inactive | inactive | inactive and 61.1 µM (active) | inactive and 61.1 µM (active) | 19.1 µM (active) | inactive | – | – | – | – |
| Nc1ccc(S(=O)(=O)Nc2cnc3ccccc3n2)cc1 | inactive | inactive | inactive | inactive | inactive | inactive | inactive | inactive | inactive | inactive | inactive | inactive | inactive | inactive | inactive | – | – | – | – |
| c1ccncc1 | inactive | inactive | inactive | inactive | inactive | inactive | inactive | – | – | inactive | inactive | inactive | inactive | inactive | inactive | – | – | – | – |
| Cc1cccc(C(=O)O)c1 | inactive | inactive | inactive | inactive | inactive | inactive | inactive | – | – | inactive | inactive | inactive | inactive | inactive | inactive | inactive | inactive | inactive | inactive |
| CC(=O)CC/C=C(\C)CCC=C(C)C | inactive | inactive | inactive | inactive | inactive | inactive | inactive | – | – | inactive | inactive | inactive | inactive | inactive | inactive | – | – | – | – |
| C[C@]12CCC(=O)C=C1CC[C@@H]1[C@@H]2C(=O)C[C@@]2(C)[C@H]1CC[C@]2(O)C(=O)CO | inactive | inactive | inactive | inactive | inactive | inactive | inactive | – | 9.52 µM (active) and 6.92 µM (active) | inactive | inactive and 61.1 µM (active) | inactive and 61.1 µM (active) | inactive and 68.6 µM (active) | inactive | inactive | – | – | – | – |
| CCCCOCCOCCOCCO | inactive | inactive | inactive | inactive | inactive | inactive | inactive | – | – | inactive | inactive | inactive | inactive | inactive | inactive | – | – | – | – |
| CC(C)OB(OC(C)C)OC(C)C | inactive | inactive | inactive | inactive | inactive | inactive | inactive | inactive | inactive | inactive | inactive | inactive | inactive | inactive | inactive | – | – | – | – |
| Cc1cc2nc3c(=O)[nH]c(=O)nc-3n(C[C@H](O)[C@H](O)[C@H](O)CO)c2cc1C | 35.5 µM [fluorescent] (active) [middle of 4 runs] | inactive | 31.6 µM [fluorescent] (active) [middle of 4 runs] | inactive | inactive | inactive | inactive | inactive | – | inactive | inactive | inactive | 18.8 µM (active) and inactive | inactive | – | – | – | – | – |
| COc1cc([C@@H]2c3cc4c(cc3[C@H](O)[C@H]3COC(=O)[C@H]23)OCO4)cc(OC)c1OC | inactive | inactive | inactive | inactive | inactive | inactive | inactive | inactive | – | inactive | 26.6 nM (active) and 24.3 nM (active) | 29.8 nM (active) and 19.3 nM (active) | 29.8 nM (active) and 21.7 nM (active) | inactive | inactive | 0.0379 µM (active) | – | inactive | inactive |
| O=C1OC2(c3cc(Br)c(O)c(Br)c3Oc3c2cc(Br)c(O)c3Br)c2c(Cl)c(Cl)c(Cl)c(Cl)c21 | inactive | inactive | inactive | 2 µM [fluorescent] (active) and 14.1 µM [fluorescent] (active) | 1.78 µM [fluorescent] (active) and 10 µM [fluorescent] (active) | inactive | inactive | inactive | 49.1 µM (active) and inactive | – | – | inactive | inactive | inactive | 4.33 µM (active) and 37.1 µM (active) | – | – | – | – |
| O=c1oc(=O)c2cc3c(=O)oc(=O)c3cc12 | inactive | inactive | inactive | inactive | inactive | inactive | inactive | – | – | inactive | inactive | inactive | inactive | inactive | inactive | – | – | – | – |
| Nc1ccc(Nc2ccccc2)cc1 | inactive | inactive | inactive | inactive | inactive | inactive | inactive | inactive | – | inactive | 30.6 µM (active) | 67.8 µM (active) and 54.5 µM (active) and 34.4 µM (active) | 54.5 µM (active) and 43.3 µM (active) | inactive | inactive | – | – | – | – |
| C=CC(C)(CCC=C(C)C)OC(C)=O (stereo not drawn) | inactive | inactive | inactive | inactive | inactive | inactive | inactive | inactive | inactive | inactive | inactive | inactive and 54.5 µM (active) | inactive | inactive | inactive | – | – | – | – |
| CCCCCCCCCC(=O)OC | inactive | inactive | inactive | inactive | inactive | inactive | inactive | – | – | inactive | inactive | inactive | inactive | inactive | inactive | – | – | – | – |
